# Reference: PMC7862700, “An all-to-all approach to the identification of sequence-specific readers for epigenetic DNA modifications on cytosine”
# How the values were obtained:
# Assay in all cases: DAPPL (digital affinity profiling via proximity ligation, sequencing); 10 mM Tris-HCl pH 7.5, 50 mM NaCl, 1 mM DTT, 4% glycerol, room temperature, 30 min; GST-TFs on glutathione beads, 16-mer random dsDNA library, 0.1% formaldehyde crosslink after washing; high values mean tight binding
# [1] = target: T1, FEV (Homo sapiens, UniProt Q99581 1-238); settings: protein: recombinant; tags: N-terminal GST; dsDNA, one strand shown
# T1 sequence: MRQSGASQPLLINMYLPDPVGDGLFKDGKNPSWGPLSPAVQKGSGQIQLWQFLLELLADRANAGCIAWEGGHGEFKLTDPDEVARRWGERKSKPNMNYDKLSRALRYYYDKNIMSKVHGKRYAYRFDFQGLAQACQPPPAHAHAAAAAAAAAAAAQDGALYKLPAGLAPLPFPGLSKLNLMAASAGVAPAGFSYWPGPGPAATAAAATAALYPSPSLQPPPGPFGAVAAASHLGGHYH
# In short: (§1)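 Binding signal is each hexamer's read frequency for a factor divided by its frequency in the tag-only sample. The factors were GST-fused human transcription factors from yeast, captured on glutathione beads, DNA-barcoded and pooled with that sample. Pools were incubated with 200 nmole of a random double-stranded 16-mer DNA library in Tris/NaCl/DTT/glycerol buffer at room temperature for 30 min, then washed, crosslinked with 0.1% formaldehyde, proximity-ligated with BsaI/T4 ligase (1 h, 37 °C), PCR-amplified and sequenced on an Illumina NextSeq500.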
# [2] = target: ETV5 (Homo sapiens, UniProt P41161 1-510); settings: protein: recombinant; tags: N-terminal GST; dsDNA, one strand shown
# In short: as §1
# [3] = target: HSF1 (Homo sapiens, UniProt Q00613 1-529); settings: protein: recombinant; tags: N-terminal GST; chain copies: 3; dsDNA, one strand shown
# In short: as §1
# [4] = target: T2, SPIC (Homo sapiens, UniProt Q8N5J4 1-248); settings: protein: recombinant; tags: N-terminal GST; dsDNA, one strand shown
# T2 sequence: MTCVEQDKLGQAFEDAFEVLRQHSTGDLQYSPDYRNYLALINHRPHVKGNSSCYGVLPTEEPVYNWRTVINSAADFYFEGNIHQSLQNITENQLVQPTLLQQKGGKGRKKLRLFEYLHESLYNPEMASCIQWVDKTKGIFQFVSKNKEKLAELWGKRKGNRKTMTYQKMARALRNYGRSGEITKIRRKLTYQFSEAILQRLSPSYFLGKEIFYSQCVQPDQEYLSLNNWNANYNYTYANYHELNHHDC
# In short: as §1
# [5] = target: ELF4 (Homo sapiens, UniProt Q99607 1-663); settings: protein: recombinant; tags: N-terminal GST; dsDNA, one strand shown
# In short: as §1
# [6] = target: T3, ELK4 (Homo sapiens, UniProt P28324-2 1-405); settings: protein: recombinant; tags: N-terminal GST; dsDNA, one strand shown
# T3 sequence: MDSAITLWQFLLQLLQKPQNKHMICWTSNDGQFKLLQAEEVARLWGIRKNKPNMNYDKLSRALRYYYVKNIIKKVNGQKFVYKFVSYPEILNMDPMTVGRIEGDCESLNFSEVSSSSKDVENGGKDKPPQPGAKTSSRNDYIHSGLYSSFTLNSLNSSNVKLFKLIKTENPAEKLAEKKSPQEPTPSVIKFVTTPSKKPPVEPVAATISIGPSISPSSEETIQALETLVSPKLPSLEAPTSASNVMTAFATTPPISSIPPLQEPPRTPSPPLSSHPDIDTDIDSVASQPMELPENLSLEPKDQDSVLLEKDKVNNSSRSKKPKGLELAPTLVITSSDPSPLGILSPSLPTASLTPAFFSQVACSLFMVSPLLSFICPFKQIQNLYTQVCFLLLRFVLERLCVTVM
# In short: as §1
# [7] = target: T4, ETV2 (Homo sapiens, UniProt O00321 1-342); settings: protein: recombinant; tags: N-terminal GST; dsDNA, one strand shown
# T4 sequence: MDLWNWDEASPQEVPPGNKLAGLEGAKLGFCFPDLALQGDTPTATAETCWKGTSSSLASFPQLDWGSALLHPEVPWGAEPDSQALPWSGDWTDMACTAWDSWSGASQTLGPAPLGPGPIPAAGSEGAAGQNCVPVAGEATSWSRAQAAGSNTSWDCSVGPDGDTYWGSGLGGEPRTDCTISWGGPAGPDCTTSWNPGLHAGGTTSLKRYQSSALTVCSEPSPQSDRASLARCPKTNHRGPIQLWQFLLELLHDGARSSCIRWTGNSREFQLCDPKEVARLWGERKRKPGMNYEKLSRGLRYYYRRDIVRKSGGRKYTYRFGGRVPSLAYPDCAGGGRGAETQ
# In short: as §1
# [8] = target: T5, ELF3 (Homo sapiens, UniProt P78545 1-371); settings: protein: recombinant; tags: N-terminal GST; dsDNA, one strand shown
# T5 sequence: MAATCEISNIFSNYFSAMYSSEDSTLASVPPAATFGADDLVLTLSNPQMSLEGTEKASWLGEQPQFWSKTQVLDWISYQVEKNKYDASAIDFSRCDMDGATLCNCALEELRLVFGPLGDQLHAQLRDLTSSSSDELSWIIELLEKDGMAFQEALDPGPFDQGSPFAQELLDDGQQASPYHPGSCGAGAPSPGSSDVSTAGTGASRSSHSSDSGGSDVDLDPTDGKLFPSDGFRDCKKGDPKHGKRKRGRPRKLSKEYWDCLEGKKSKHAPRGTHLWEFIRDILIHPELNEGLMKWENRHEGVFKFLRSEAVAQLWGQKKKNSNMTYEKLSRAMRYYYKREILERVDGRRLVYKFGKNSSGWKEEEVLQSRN
# In short: as §1
# [9] = target: CRX (Homo sapiens, UniProt O43186 1-299); settings: protein: recombinant; tags: N-terminal GST; dsDNA, one strand shown
# In short: as §1
# [10] = target: ETV1 (Homo sapiens, UniProt P50549 1-477); settings: protein: recombinant; tags: N-terminal GST; dsDNA, one strand shown
# In short: as §1
# [11] = target: T6, ERF (Homo sapiens, UniProt P50548 1-548); settings: protein: recombinant; tags: N-terminal GST; dsDNA, one strand shown
# T6 sequence: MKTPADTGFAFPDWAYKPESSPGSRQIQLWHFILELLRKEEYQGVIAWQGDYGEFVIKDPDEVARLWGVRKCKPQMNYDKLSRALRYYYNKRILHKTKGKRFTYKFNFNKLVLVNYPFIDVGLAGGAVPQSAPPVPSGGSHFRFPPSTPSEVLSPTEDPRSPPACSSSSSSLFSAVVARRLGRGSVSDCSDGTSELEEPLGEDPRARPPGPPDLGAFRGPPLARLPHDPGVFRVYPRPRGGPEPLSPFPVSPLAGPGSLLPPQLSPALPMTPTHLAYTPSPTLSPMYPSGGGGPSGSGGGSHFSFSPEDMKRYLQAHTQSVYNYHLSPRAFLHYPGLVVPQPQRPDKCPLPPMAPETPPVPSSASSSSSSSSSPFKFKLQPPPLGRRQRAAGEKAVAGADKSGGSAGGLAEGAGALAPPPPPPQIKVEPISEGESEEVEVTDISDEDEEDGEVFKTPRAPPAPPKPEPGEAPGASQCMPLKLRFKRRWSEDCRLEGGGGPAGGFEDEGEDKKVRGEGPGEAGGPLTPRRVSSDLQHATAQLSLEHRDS
# In short: as §1
# [12] = target: T7, ETV3L (Homo sapiens, UniProt Q6ZN32 1-361); settings: protein: recombinant; tags: N-terminal GST; dsDNA, one strand shown
# T7 sequence: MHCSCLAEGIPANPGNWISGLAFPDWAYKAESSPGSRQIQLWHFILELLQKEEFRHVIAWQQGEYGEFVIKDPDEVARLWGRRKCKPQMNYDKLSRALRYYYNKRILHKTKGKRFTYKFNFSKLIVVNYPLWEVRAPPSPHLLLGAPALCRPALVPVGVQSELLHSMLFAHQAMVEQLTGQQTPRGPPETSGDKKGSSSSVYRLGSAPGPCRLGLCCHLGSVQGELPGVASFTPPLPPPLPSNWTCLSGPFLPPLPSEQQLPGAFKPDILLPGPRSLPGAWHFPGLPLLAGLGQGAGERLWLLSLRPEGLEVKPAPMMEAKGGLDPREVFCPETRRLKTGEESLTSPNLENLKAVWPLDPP
# In short: as §1
# [13] = target: T8, ETS2 (Homo sapiens, UniProt P15036 1-469); settings: protein: recombinant; tags: N-terminal GST; dsDNA, one strand shown
# T8 sequence: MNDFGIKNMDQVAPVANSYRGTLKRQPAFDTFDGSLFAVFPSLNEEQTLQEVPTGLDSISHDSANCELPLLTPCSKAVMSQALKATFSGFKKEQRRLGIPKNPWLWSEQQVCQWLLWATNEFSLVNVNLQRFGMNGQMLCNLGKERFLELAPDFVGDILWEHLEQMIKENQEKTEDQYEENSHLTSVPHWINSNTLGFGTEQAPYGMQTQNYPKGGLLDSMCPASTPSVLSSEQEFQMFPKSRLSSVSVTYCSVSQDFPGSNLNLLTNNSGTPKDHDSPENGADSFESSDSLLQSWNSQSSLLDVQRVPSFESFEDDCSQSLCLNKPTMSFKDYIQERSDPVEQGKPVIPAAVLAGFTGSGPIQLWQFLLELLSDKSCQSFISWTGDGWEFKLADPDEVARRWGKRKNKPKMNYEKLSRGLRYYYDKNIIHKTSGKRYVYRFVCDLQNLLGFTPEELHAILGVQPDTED
# In short: as §1
# [14] = target: T9, SPDEF (Homo sapiens, UniProt O95238 1-335); settings: protein: recombinant; tags: N-terminal GST; dsDNA, one strand shown
# T9 sequence: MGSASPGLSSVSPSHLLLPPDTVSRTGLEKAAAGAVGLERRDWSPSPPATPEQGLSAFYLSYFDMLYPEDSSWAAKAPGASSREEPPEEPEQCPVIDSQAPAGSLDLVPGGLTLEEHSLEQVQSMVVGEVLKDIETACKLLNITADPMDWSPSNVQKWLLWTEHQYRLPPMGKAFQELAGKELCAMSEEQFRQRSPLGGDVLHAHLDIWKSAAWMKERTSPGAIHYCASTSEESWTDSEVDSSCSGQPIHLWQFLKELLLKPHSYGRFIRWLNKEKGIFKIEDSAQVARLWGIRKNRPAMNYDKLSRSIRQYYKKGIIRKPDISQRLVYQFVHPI
# In short: as §1
# [15] = target: T10, ETV7 (Homo sapiens, UniProt Q9Y603 1-341); settings: protein: recombinant; tags: N-terminal GST; dsDNA, one strand shown
# T10 sequence: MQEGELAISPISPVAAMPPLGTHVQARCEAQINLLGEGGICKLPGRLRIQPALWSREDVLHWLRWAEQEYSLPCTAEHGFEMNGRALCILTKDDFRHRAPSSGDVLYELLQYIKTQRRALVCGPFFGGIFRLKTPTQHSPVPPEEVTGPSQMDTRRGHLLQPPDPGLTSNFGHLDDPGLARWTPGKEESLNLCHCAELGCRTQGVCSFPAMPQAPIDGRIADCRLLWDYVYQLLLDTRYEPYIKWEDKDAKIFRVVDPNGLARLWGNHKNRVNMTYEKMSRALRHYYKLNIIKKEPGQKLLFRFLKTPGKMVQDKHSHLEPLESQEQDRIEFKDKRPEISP
# In short: as §1
# [16] = target: T11, ELF5 (Homo sapiens, UniProt Q9UKW6-2 1-255); settings: protein: recombinant; tags: N-terminal GST; dsDNA, one strand shown
# T11 sequence: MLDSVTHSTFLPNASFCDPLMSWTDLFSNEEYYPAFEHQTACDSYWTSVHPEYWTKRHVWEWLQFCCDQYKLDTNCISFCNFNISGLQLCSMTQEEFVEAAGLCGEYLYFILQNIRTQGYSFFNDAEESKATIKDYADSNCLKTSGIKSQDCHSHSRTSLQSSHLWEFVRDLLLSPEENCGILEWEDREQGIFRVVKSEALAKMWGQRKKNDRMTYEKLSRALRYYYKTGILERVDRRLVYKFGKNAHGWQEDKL
# In short: as §1
# [17] = target: T12, ETV3 (Homo sapiens, UniProt P41162-2 1-143); settings: protein: recombinant; tags: N-terminal GST; dsDNA, one strand shown
# T12 sequence: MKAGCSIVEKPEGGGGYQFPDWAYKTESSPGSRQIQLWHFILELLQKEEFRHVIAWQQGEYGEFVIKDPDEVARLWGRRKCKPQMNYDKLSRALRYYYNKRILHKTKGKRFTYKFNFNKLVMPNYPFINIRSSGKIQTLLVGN
# In short: as §1
# [18] = target: ETV6 (Homo sapiens, UniProt P41212 1-452); settings: protein: recombinant; tags: N-terminal GST; dsDNA, one strand shown
# In short: as §1
# Chain of HSF1 (Q00613 whole entry): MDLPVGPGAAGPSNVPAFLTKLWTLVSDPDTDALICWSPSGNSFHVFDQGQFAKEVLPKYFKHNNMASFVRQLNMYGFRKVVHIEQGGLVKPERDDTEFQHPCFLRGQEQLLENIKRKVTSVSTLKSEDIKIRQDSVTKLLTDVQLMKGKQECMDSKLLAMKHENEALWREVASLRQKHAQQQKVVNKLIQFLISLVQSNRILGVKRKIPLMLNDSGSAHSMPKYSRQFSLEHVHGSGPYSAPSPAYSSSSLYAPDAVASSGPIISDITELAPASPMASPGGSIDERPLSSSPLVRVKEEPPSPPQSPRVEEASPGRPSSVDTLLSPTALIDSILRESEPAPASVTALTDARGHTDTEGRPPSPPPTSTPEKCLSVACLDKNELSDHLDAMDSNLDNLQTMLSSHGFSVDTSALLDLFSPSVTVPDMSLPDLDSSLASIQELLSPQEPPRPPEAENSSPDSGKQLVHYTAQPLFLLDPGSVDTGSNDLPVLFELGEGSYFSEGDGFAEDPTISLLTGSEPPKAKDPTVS
# Chain of ETV1 (P50549 whole entry): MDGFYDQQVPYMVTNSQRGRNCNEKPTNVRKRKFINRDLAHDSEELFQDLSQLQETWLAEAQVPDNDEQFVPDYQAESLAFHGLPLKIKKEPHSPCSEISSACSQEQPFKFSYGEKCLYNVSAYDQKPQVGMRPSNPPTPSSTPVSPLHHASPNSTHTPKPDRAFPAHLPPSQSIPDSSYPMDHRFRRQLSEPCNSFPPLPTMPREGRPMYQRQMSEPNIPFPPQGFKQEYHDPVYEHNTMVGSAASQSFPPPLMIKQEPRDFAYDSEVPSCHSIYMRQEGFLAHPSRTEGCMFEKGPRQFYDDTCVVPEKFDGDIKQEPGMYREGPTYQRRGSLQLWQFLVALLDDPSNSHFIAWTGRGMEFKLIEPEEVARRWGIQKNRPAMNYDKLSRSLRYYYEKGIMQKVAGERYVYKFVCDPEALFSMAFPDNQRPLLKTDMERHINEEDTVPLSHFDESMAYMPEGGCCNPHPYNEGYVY
# Chain of ELF4 (Q99607 whole entry): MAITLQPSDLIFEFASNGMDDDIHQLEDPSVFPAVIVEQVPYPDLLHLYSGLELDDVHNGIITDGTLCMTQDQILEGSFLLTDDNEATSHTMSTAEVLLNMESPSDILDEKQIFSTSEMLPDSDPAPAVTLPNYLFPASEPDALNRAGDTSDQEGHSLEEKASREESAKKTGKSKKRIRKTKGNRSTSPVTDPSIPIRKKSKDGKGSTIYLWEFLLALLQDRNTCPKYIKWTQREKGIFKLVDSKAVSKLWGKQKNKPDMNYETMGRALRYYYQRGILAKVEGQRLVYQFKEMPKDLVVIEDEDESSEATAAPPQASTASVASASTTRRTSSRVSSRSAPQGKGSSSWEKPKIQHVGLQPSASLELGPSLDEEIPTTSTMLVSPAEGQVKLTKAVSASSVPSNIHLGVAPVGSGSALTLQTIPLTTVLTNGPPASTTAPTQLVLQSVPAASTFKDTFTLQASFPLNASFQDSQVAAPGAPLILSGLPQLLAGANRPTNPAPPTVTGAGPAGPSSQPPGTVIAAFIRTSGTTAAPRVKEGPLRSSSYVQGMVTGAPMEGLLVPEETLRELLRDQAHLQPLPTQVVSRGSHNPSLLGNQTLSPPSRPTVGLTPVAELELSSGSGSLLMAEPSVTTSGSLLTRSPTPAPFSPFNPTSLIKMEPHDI
# Chain of ETV6 (P41212 whole entry): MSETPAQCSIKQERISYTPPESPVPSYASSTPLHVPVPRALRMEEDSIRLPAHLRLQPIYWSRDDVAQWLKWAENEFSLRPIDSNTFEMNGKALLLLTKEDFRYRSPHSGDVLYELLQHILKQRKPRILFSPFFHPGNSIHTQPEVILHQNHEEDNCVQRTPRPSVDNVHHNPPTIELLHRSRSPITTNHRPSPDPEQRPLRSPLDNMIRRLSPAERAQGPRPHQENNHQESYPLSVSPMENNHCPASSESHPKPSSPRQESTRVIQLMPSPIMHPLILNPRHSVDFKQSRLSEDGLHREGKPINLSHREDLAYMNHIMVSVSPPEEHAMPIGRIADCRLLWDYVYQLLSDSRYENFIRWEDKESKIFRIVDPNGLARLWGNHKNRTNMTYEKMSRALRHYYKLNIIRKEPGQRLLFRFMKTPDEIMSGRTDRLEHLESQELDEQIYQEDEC
# Chain of CRX (O43186 whole entry): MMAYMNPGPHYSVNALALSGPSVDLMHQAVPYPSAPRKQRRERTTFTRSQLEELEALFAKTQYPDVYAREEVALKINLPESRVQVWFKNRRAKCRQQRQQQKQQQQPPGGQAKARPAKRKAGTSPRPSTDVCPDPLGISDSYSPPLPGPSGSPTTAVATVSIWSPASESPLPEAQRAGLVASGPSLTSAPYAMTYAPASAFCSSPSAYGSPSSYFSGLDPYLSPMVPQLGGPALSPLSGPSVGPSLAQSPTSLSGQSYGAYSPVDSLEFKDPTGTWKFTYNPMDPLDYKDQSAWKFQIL
# Chain of ETV5 (P41161 whole entry): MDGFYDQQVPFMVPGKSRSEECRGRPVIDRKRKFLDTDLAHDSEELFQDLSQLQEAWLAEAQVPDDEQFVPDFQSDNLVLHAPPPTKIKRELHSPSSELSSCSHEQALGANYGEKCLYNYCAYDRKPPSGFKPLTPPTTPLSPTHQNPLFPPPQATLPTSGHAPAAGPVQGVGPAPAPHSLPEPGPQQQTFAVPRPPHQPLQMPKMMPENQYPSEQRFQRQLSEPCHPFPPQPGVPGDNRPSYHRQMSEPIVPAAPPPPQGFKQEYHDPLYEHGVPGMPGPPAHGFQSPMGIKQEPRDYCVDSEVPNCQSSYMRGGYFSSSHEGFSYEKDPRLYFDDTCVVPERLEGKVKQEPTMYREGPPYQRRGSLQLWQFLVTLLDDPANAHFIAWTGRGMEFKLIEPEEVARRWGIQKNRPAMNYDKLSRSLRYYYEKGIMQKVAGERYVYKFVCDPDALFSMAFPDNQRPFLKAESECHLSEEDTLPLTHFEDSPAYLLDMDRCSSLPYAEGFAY
sequence,measurement,setting,value
TACTCG,binding signal,[1],"1.23 fold enrichment (6-mer frequency, TF over GST control)"
same,binding signal,[2],"1.28 fold enrichment (6-mer frequency, TF over GST control)"
same,binding signal,[3],"1.72 fold enrichment (6-mer frequency, TF over GST control)"
same,binding signal,[4],"1.25 fold enrichment (6-mer frequency, TF over GST control)"
same,binding signal,[5],"1.22 fold enrichment (6-mer frequency, TF over GST control)"
same,binding signal,[6],"1.3 fold enrichment (6-mer frequency, TF over GST control)"
same,binding signal,[7],"1.19 fold enrichment (6-mer frequency, TF over GST control)"
same,binding signal,[8],"1.29 fold enrichment (6-mer frequency, TF over GST control)"
same,binding signal,[9],"1.38 fold enrichment (6-mer frequency, TF over GST control)"
same,binding signal,[10],"1.26 fold enrichment (6-mer frequency, TF over GST control)"
same,binding signal,[11],"1.3 fold enrichment (6-mer frequency, TF over GST control)"
same,binding signal,[12],"1.27 fold enrichment (6-mer frequency, TF over GST control)"
same,binding signal,[13],"1.28 fold enrichment (6-mer frequency, TF over GST control)"
same,binding signal,[14],"1.2 fold enrichment (6-mer frequency, TF over GST control)"
same,binding signal,[15],"1.27 fold enrichment (6-mer frequency, TF over GST control)"
same,binding signal,[16],"1.25 fold enrichment (6-mer frequency, TF over GST control)"
same,binding signal,[17],"1.28 fold enrichment (6-mer frequency, TF over GST control)"
same,binding signal,[18],"1.28 fold enrichment (6-mer frequency, TF over GST control)"
